Data: PubChem BioAssay (NCI)
About 83,000 compounds went through this panel and 20% of them were active in at least one assay; those are over-represented in the sample as a whole.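 For each line, cells grew in 96-well plates with the test compound present at a single concentration for 48 hours.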 Values without a mark were called inactive. Calls of active or inactive are those of the source. Rule for the calls: active = growth percent below 10; inactive = the rest.

Tested on: SF-539 CNS
Experiment: NCI-60 one-dose screen, 48 h (100 = growth as untreated, 0 = no growth, -100 = all killed)
Conditions: 10 µM unless noted

Row | SMILES | growth
1 | COC(=O)c1sccc1-c1cc(O)c(C(=O)Nc2ccccc2)s1 | 98.8%
2 | O=C(C1=Cc2cc3ccccc3n2Cc2cnnn21)c1ccc(F)cc1 | 101%
3 | Cc1cccc(N2C(=O)/C(=C/C(Cl)=C/c3ccc([N+](=O)[O-])cc3)SC2=S)c1C | -3.16% (active)
4 | CS(=O)/C(C#N)=C\C=C\c1cccc(Cl)c1 (stereo not given) | 17.7%
5 | CCOC(=O)/C=C1\S/C(=N\Nc2cc(=O)[nH]c3ccc(Br)cc23)N(c2ccccc2)C1=O | 80.8%
6 | Cc1ccc2nc(-c3ccc(C(=O)N/N=C/c4ccc([N+](=O)[O-])cc4)cc3)[nH]c2c1 | 97.5%
7 | COc1ccc(/C=C/C(c2cc(OC)c(OC)c(OC)c2)n2cncn2)cc1O (stereo not given) | -4.58% (active)
8 | CCCCCCCCCCCCCCCCCCOc1ccccc1CC(=O)NCC[N+](C)(C)C | 46.4%
9 | CCOC(=O)c1c(C)nc2ccccc2c1/C=C/c1ccc(F)cc1 | 81%
10 | N#Cc1c(-c2ccccc2)cc(-c2ccccc2)n(CCCCC(=O)NO)c1=O | 24.3%
11 | COc1cc(Cc2cc(OC)c(O)c(OC)c2)cc(OC)c1O | 101%
12 | COc1cc(/C=C/c2cc(/C=C/c3ccc(O)c(OC)c3)n(C(=O)Nc3ccc(Cl)cc3)n2)ccc1O | 0.163% (active)
13 | NS(=O)(=O)c1ccc(C(=O)NN2C(=O)c3ccccc3C2=O)cc1 | 113%
14 | CS(=O)(=O)c1ccc(-c2nc3ccccc3n2CC(=O)N/N=C/c2ccccc2)cc1 | 97.5%
15 | CCn1cc(C(=O)N/N=C/c2cccc(F)c2)c(=O)c2cc(F)c(N3CCNC(C)C3)c(F)c21 (stereo not given) | -4.61% (active)
16 | CCCC(=O)NC(c1ccc2c(c1)OCO2)c1cc(Cl)c2cccnc2c1O (stereo not given) | 18.6%
17 | O=C(c1cccc(N2CCOCC2)n1)c1c[nH]c2ccccc12 | 88.9%
18 | Cc1cc(C(=O)CCCC(=O)c2cc(C)c(O)c(C)c2)cc(C)c1O | 102%
19 | O=C(/C=C/c1ccccc1)c1cccc2ccccc12 | 51.2%
20 | CNC(=O)c1cc(Oc2ccc3c(c2)sc2nc(-c4ccc(NC(=O)[C@@H](NC(=O)OC)C(C)C)cc4)cn23)ccn1 | 88.2%

Row | SMILES | growth
21 | FC(F)(F)c1[nH]ncc1-c1nc2ccc3[nH]ncc3c2c2c1CCCC2 | -35.1% (active)
22 | COC(=O)c1ccc2c(c1)c1c(C)c3cnccc3c(C)c1n2C | -37.5% (active)
23 | CC1=C2[C@@H](CC1)[C@]1(C)O[C@@](C3CCNCC3)(C[C@H]1OC(=O)CO)[C@H]2OC(=O)/C=C/c1ccccc1 | 91.5%
24 | CCOC(=O)CC1CSC(N/N=C/c2ccc(F)c(Br)c2)=N1 (stereo not given) | 106%
25 | O=C1/C(=C/c2cccc(Br)c2)COc2ccc(O)cc21 | 69.3%
26 | O=C(Cn1nc(-c2cccc3ccccc23)ccc1=O)NCc1cccc(Cl)c1 | 58.3% [50 µM]
27 | COc1cc(O)c2c(=O)c3c(CC=C(C)C)cc(OC)c(O)c3oc2c1 | 6.54% (active)
28 | Nc1ccc(Br)cc1C(F)(F)F | 97%
29 | O=C(Nc1ccc(Oc2cccc(Cl)c2)c(Cl)c1)c1cccnn1 | 95.3%
30 | COc1cccc(-c2cn3nc(-c4cn(C)c5ccccc45)sc3n2)c1 | 94%
31 | c1ccc(-c2c(-c3ccccc3)[n+](Cc3ccc4ccccc4c3)cn2Cc2ccc3ccccc3c2)cc1 | -88.3% (active)
32 | COc1ccc(C2[C@@H](c3ccccc3)C(=O)N2c2cc(OC)c(OC)c(OC)c2)cc1F (stereo not given in full) | 14.8%
33 | CC(C)CCC[C@@H](C)[C@H]1CC[C@H]2[C@@H]3CC=C4c5sc(Nc6cc(C(F)(F)F)cc(C(F)(F)F)c6)nc5CC[C@]4(C)[C@H]3CC[C@]12C | 98%
34 | Nc1cc(C(=O)O)cc(-n2c(O)c(C=C3N=c4ccccc4=N3)sc2=S)c1 | 97.3%
35 | COc1cccc(CNc2c3ccccc3nc3ccccc23)c1OC | 18.9%
36 | Clc1ccc(Nc2ncc(Cc3cccc(Cl)c3Cl)s2)cc1 | 94.7%
37 | CCOC(=O)c1cnn(CC(C)O)c1NC(=O)NCc1cccc(F)c1 (stereo not given) | 98.2%
38 | C=C1C(=O)O[C@@H]2C3C(=C(C)CC[C@@H]12)CC1O[C@]13C (stereo not given in full) | 82.3% [6.75 µM]
39 | CCOC(=O)C1=C(c2ccccc2)N=C2N(c3ccccc3)N=C(C(C)=O)N2C1c1ccc(F)cc1 (stereo not given) | 101%
40 | CCCOC(=O)Nc1nc2ccc(SCC)cc2s1 | 80.9%

Tested on: UACC-257 melanoma
Experiment: as above
Conditions: 10 µM unless noted

Row | SMILES | growth
41 | COC(=O)c1sccc1-c1cc(O)c(C(=O)Nc2ccccc2)s1 | 91.6%
42 | O=C(C1=Cc2cc3ccccc3n2Cc2cnnn21)c1ccc(F)cc1 | 107%
43 | Cc1cccc(N2C(=O)/C(=C/C(Cl)=C/c3ccc([N+](=O)[O-])cc3)SC2=S)c1C | 14.3%
44 | CS(=O)/C(C#N)=C\C=C\c1cccc(Cl)c1 (stereo not given) | 31.9%
45 | CCOC(=O)/C=C1\S/C(=N\Nc2cc(=O)[nH]c3ccc(Br)cc23)N(c2ccccc2)C1=O | 89.9%
46 | Cc1ccc2nc(-c3ccc(C(=O)N/N=C/c4ccc([N+](=O)[O-])cc4)cc3)[nH]c2c1 | 108%
47 | COc1ccc(/C=C/C(c2cc(OC)c(OC)c(OC)c2)n2cncn2)cc1O (stereo not given) | 55.6%
48 | CCCCCCCCCCCCCCCCCCOc1ccccc1CC(=O)NCC[N+](C)(C)C | 93.8%
49 | CCOC(=O)c1c(C)nc2ccccc2c1/C=C/c1ccc(F)cc1 | 83%
50 | N#Cc1c(-c2ccccc2)cc(-c2ccccc2)n(CCCCC(=O)NO)c1=O | 35.8%
51 | COc1cc(Cc2cc(OC)c(O)c(OC)c2)cc(OC)c1O | 89.3%
52 | COc1cc(/C=C/c2cc(/C=C/c3ccc(O)c(OC)c3)n(C(=O)Nc3ccc(Cl)cc3)n2)ccc1O | 3.11% (active)
53 | NS(=O)(=O)c1ccc(C(=O)NN2C(=O)c3ccccc3C2=O)cc1 | 110%
54 | CS(=O)(=O)c1ccc(-c2nc3ccccc3n2CC(=O)N/N=C/c2ccccc2)cc1 | 98.8%
55 | CCn1cc(C(=O)N/N=C/c2cccc(F)c2)c(=O)c2cc(F)c(N3CCNC(C)C3)c(F)c21 (stereo not given) | 89%
56 | CCCC(=O)NC(c1ccc2c(c1)OCO2)c1cc(Cl)c2cccnc2c1O (stereo not given) | 37.8%
57 | O=C(c1cccc(N2CCOCC2)n1)c1c[nH]c2ccccc12 | 87.7%
58 | Cc1cc(C(=O)CCCC(=O)c2cc(C)c(O)c(C)c2)cc(C)c1O | 105%
59 | O=C(/C=C/c1ccccc1)c1cccc2ccccc12 | 40.2%
60 | CNC(=O)c1cc(Oc2ccc3c(c2)sc2nc(-c4ccc(NC(=O)[C@@H](NC(=O)OC)C(C)C)cc4)cn23)ccn1 | 59.5%

Row | SMILES | growth
61 | FC(F)(F)c1[nH]ncc1-c1nc2ccc3[nH]ncc3c2c2c1CCCC2 | 17.6%
62 | COC(=O)c1ccc2c(c1)c1c(C)c3cnccc3c(C)c1n2C | -41.4% (active)
63 | CC1=C2[C@@H](CC1)[C@]1(C)O[C@@](C3CCNCC3)(C[C@H]1OC(=O)CO)[C@H]2OC(=O)/C=C/c1ccccc1 | 85%
64 | CCOC(=O)CC1CSC(N/N=C/c2ccc(F)c(Br)c2)=N1 (stereo not given) | 103%
65 | O=C1/C(=C/c2cccc(Br)c2)COc2ccc(O)cc21 | 99.9%
66 | O=C(Cn1nc(-c2cccc3ccccc23)ccc1=O)NCc1cccc(Cl)c1 | 44.2% [50 µM]
67 | COc1cc(O)c2c(=O)c3c(CC=C(C)C)cc(OC)c(O)c3oc2c1 | 63.1%
68 | Nc1ccc(Br)cc1C(F)(F)F | 104%
69 | O=C(Nc1ccc(Oc2cccc(Cl)c2)c(Cl)c1)c1cccnn1 | 104%
70 | COc1cccc(-c2cn3nc(-c4cn(C)c5ccccc45)sc3n2)c1 | 97.5%
71 | c1ccc(-c2c(-c3ccccc3)[n+](Cc3ccc4ccccc4c3)cn2Cc2ccc3ccccc3c2)cc1 | -84% (active)
72 | COc1ccc(C2[C@@H](c3ccccc3)C(=O)N2c2cc(OC)c(OC)c(OC)c2)cc1F (stereo not given in full) | 20.8%
73 | CC(C)CCC[C@@H](C)[C@H]1CC[C@H]2[C@@H]3CC=C4c5sc(Nc6cc(C(F)(F)F)cc(C(F)(F)F)c6)nc5CC[C@]4(C)[C@H]3CC[C@]12C | 99.2%
74 | Nc1cc(C(=O)O)cc(-n2c(O)c(C=C3N=c4ccccc4=N3)sc2=S)c1 | 102%
75 | COc1cccc(CNc2c3ccccc3nc3ccccc23)c1OC | 54.8%
76 | Clc1ccc(Nc2ncc(Cc3cccc(Cl)c3Cl)s2)cc1 | 96.6%
77 | CCOC(=O)c1cnn(CC(C)O)c1NC(=O)NCc1cccc(F)c1 (stereo not given) | 99.7%
78 | C=C1C(=O)O[C@@H]2C3C(=C(C)CC[C@@H]12)CC1O[C@]13C (stereo not given in full) | 70.4% [6.75 µM]
79 | CCOC(=O)C1=C(c2ccccc2)N=C2N(c3ccccc3)N=C(C(C)=O)N2C1c1ccc(F)cc1 (stereo not given) | 113%
80 | CCCOC(=O)Nc1nc2ccc(SCC)cc2s1 | 96.4%
